HEK cytotox – cytotoxic compounds in HEK 293 cells | HEK 293 viability, ATP luminescence (CellTiter-Glo), 48-72 h | Potency, µM (titrated, usually from 115 µM), without a hit: top-dose activity change, negative = cytotoxicity, hits mostly inhibitors | 6.6% of 94,000 active | AID 1345083; also: nearly all actives have a fitted effect of over 60% in size
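qHTS cytotoxicity; HEK 293, 250 cells/well; compound pinned; 48 or 72 hr, 37 degree Celsius, 5% CO2, 95% humidity; CellTiter-Glo, 10 min RT; luminescence (ATP).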
FLuc inh – inhibitors of firefly (Photinus pyralis) luciferase; Potency, µM (top dose mostly 115 µM), actives largely listed as inhibitors; 2.5% of 76,000 active; purified P. pyralis luciferase, luminescence, biochemical; also: nearly all actives have a fitted effect of over 65% in size
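Inhibitors were tested against purified firefly luciferase in a biochemical, low-substrate format (both substrates at 10uM) and luminescence measured with a CCD imager.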
GPT2 inh – GPT2 alanine aminotransferase inhibition; Potency, µM (series often up to 57.7 µM), inactives show at the top dose activity change, negative = inhibition, actives largely listed as inhibitors; Q8TD30; AID 1671188; 0.25% of 100,000 active; Recombinant GPT2, coupled pyruvate oxidase/HRP Amplex Red fluorescence; also: nearly all actives have a fitted effect of over 60% in size
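GPT2 10ng/uL, a-KG 250uM, L-Ala 2mM, HEPES pH7.5 + 0.0001% Tween; 30 min RT. Then Amplex mix (PO/HRP/ThPP), 30 min RT dark, fluorescence. AOA 50uM used as positive control.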
hNpr1 antagonist – blocks ANP-stimulated signaling of human Npr1 receptor; Potency, µM (series often up to 46.3 µM), without a hit: at the top dose activity change, negative = inhibition, most hits filed as inhibitors; AID 1347048; 1.6% of 76,000 active; P16066; HEK293 hNpr1 GloSensor cGMP, ANP-stimulated luminescence; calls by dose curve; also: nearly all actives have a fitted effect of over 60% in size
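HEK293 cells stably expressing human Npr1 and cGMP GloSensor pGS-40F, loaded 2 h with 2% GloSensor reagent, given compound 30 min at room temperature. Luminescence read before and 20 min after 0.1 nM hNppA.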
3T3 cytotox – kills NIH 3T3 cells; NIH 3T3 viability, CellTiter-Glo ATP luminescence, 48-72 h; Potency, µM (titrated, usually from 96.7 µM), for inactives: at the top dose activity change, negative = cytotoxicity, actives largely listed as inhibitors; 4.3% of 94,000 active; AID 1345082; also: nearly all actives have a fitted effect of over 55% in size
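ATP-dependent luminescence (CellTiter-Glo) served as the viability signal for NIH 3T3 cells treated with compound for 48 or 72 hr at 37 °C.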
An asterisk follows results filed as active; i = inactive; ? = inconclusive; / = no result shown; [ ] = another dose, or the depositor's remark. Shown are actives, neighbours in structure and some others; about 10% of the full set was active somewhere. Unless noted, calls follow the shape of the dose curve; as a rule, active = well fitted curve in the direction sought with a large enough effect; inconclusive = small, poorly fitted or top-dose-only effect, or another doubt; inactive = no such curve, though single readings can be large; an effect the other way counts as inactive or inconclusive. % is scaled to controls: 0 for no effect and ±100 for the full control effect; potency is read from the fitted curve at half-maximal effect.

SMILES | HEK cytotox | FLuc inh | GPT2 inh | hNpr1 antagonist | 3T3 cytotox
O=C(c1ccc(Cl)cc1)N1CC2(CCN(Cc3ccc(Cl)cc3)CC2)Cc2ccccc21 | 40µM* | / | -1% | / | 35µM*
CC(C)CC(=O)N1CCCCCNC(=O)[C@H]2C[C@H](C(=O)N3CCc4ccccc4C3)C[C@H]21 | ? | i | ? | -3% | -26%
Cc1ccc(-c2ccc(CCC(=O)N[C@@H]3CCOC[C@H]3OCC(=O)O)o2)cc1 | -11% | 25µM* | -9%[11.5 µM] | -2% | -1%
COc1ncccc1-c1cnc2[nH]cc(CC(=O)Nc3ccncc3)c2c1 | 63µM* | i | i | ? | 32µM*
COc1ccccc1CC(=O)N1CCC(Cc2nc(-c3ccccc3)no2)CC1 | ? | i | i | ? | ?
O=C(Cc1ccc(Cl)cc1)NC1CCN(c2nccc(Nc3ccccc3Cl)n2)CC1 | ? | / | 3% | / | ?
COc1cccc(CNC(=O)Nc2cccc(-c3ccc(N4CCCCC4)nn3)c2)c1 | 32µM* | 0.25µM* | -9% | 10µM* | ?
Cc1ccccc1-c1[nH]nc2ncc(-c3ccccc3F)nc12 | 50µM* | i | -24%[88.5 µM] | -26%[70.6 µM] | ?
CC(C)NC(=O)C1CCCN(c2ccnc3ccnn23)C1 (configuration not stated) | -16%[172 µM] | / | i | / | -28%[138 µM]
Cc1cccc(-c2noc([C@@H]3Cc4nc[nH]c4CN3)n2)c1 | -4%[230 µM] | 50µM* | i | -2%[70.6 µM] | -27%[230 µM]
COc1cccc(-c2cc(C(=O)NC3CCC3)c3cnn(C)c3n2)c1 | 79µM* | / | / | / | ?
CC1(CCCCc2ccccc2)COc2ccc(C(=O)NCc3cccnc3)cc2N1 (configuration not stated) | ? | i | -19%[88.5 µM] | -20%[70.6 µM] | ?
O=C(NCCN[S+](=O)([O-])c1cccc(C(F)(F)F)c1)c1ccc(-c2cncnc2)cc1 | 89µM* | / | / | / | -31%
C=CCN(C)C(=O)[C@@H]1Cc2cn(Cc3cc(C)on3)c3cccc(c23)[C@H](CC(C)C)N1 | 71µM* | i | ? | 2%[70.6 µM] | 71µM*
O=C(C[C@@H]1CCNC[C@@H]1Cc1cc(COc2ccccc2)on1)N1CCC(Cc2ccccc2)CC1 | 25µM* | i | -1% | -17% | 28µM*
COc1ccc(-c2cc3c(=O)n(CCNC(=O)c4cc(Cl)ccc4F)ccn3n2)cc1 | 79µM* | ? | -12% | -20% | -19%
O=C(CC1CCCN(c2cnn(CC3CC3)c(=O)c2)C1)NCCc1c[nH]c2ccccc12 (configuration not stated) | 79µM* | i | i | -1% | ?
CN1C(=O)c2cccn2CC1C(=O)Nc1ccc(F)cc1 (configuration not stated) | 3% | / | i | / | -8%
Cc1ccc(-c2ccccc2CN2CCN(C(=O)c3ccccc3Cl)CC2)cc1Cl | 40µM* | / | -13% | / | 40µM*
Cc1ccc(C2Cn3cnc(C(=O)N4CCC(C(=O)NCc5cccs5)CC4)c3CO2)cc1 (configuration not stated) | 1% | ? | i | 0% | 2%
Cc1noc2c(NCC3CCOCC3)cc(-c3cccnc3)nc12 | -5%[172 µM] | i | i | 7%[70.6 µM] | ?
Cc1nn(-c2ccccc2)c2c1C(C1CC1)N(CC1CN(C(=O)C3CC3)C1)C2=O (configuration not stated) | ? | / | / | / | 10µM*
CC(=O)Nc1ccc(S(=O)(=O)N2C[C@@H]3C[C@H](C2)c2c(-c4ccc(OC(F)(F)F)cc4)ccc(=O)n2C3)cc1 | ? | i | ? | -12% | ?
COc1ccccc1-c1ccc(CN2CCCCC2C(=O)NCc2cccc(C(F)(F)F)c2)cc1 (configuration not stated) | 28µM* | / | / | / | ?
COc1ccc(CN2C[C@H](O)C[C@H]2c2nc(-c3ccncc3)no2)cc1 | ? | i | -5%[88.5 µM] | 0%[70.6 µM] | -11%[174 µM]
SMILES | HEK cytotox | FLuc inh | GPT2 inh | hNpr1 antagonist | 3T3 cytotox
COc1ccc(Cl)cc1C(=O)N1CCCN(c2cc(-c3ccc(Br)cc3)[nH]n2)CC1 | 35µM* | i | ? | ? | 32µM*
O=C(c1cnc2n[nH]c(-c3ccccc3)c2n1)N1CCOCC1 | ? | i | 3%[88.5 µM] | -11%[70.6 µM] | ?
CC(=O)Nc1cccc(-c2nc(-c3c(C)noc3C)cc3cc(C)oc23)c1 | 79µM* | i | ? | 6%[70.6 µM] | 40µM*
Cc1noc(C)c1Cc1ccc(C(=O)N2CCC(c3nc(CCOCC4CC4)no3)C2)o1 (configuration not stated) | ? | / | -2% | / | ?
Cc1ccc(OCCC2CCN(C(=O)c3ccoc3)C2)cc1 (configuration not stated) | ? | i | i | -6% | ?
COc1ccccc1C(=O)N1CCCN(c2cc(-c3ccc(Cl)cc3)[nH]n2)CC1 | ? | i | ? | ? | ?
COc1ccccc1Nc1ccnc(N2CCC(C(=O)NCCSC)CC2)n1 | ? | / | i | / | 40µM*
Cc1ccc(-c2c(C(=O)NCc3cccs3)nc3sccn23)cc1 | ? | / | i | / | -11%[138 µM]
CCCCNC(=O)C1CCN(C(=O)c2ncn3c2COC(c2ccc(F)cc2)C3)CC1 (configuration not stated) | -15% | 40µM* | i | 1% | -2%
Cn1ncc2c(C(=O)N3CCN(Cc4ccccc4)CC3)cc(-c3ccccc3)nc21 | ? | / | i | / | ?
CC(C)Cc1noc(-c2ccc(N3CCCC(C(C)(C)O)C3)nc2)n1 (configuration not stated) | ? | i | ? | -11% | ?
CC1(C)[C@H](Cc2cc(CCO)on2)C[C@@H]1NCc1ccncc1 | ? | i | i | -28%[70.6 µM] | ?
Cc1cccc(OCC(=O)N2CCC(n3cc(-c4nc(-c5ccccc5)no4)nn3)C2)c1 (configuration not stated) | 10µM* | ? | i | -2% | 13µM*
COc1ccc(OCc2nc(C)c(CCO)c(=O)n2CC(=O)Nc2ccc(C)c(C)c2)cc1 | ? | i | 0% | -8% | -25%
CC(C)C[C@@H]1N[C@H](C(=O)NC(C)C)Cc2cn(Cc3nccn3C)c3cccc1c23 | ? | i | 0%[88.5 µM] | -13%[70.6 µM] | 79µM*
O=C(NCC1CC1)c1ccc2c(c1)OCCN(c1ccccc1)C2 | 11µM* | i | 5%[88.5 µM] | -4%[70.6 µM] | ?
O[C@@H]1C[C@@H](c2nc(-c3ccc(C(F)(F)F)cc3)no2)N(Cc2cccc(OC(F)(F)F)c2)C1 | 79µM* | 35µM* | -7% | 2% | ?

Assay outcomes from PubChem BioAssay.
